Experimental data taken from PMC5540273 (PLoS ONE, 2017).

Tests used:
Settings in all cases: concentration: 1 μM, replicates: in singlicate; n = 1
[1] = system: BTK
[2] = system: BUB1
[3] = system: CAMK1B
[4] = system: CAMK1D
[5] = system: CAMK1G
[6] = system: CAMK1
[7] = system: CAMK2A
[8] = system: CAMK2B
[9] = system: CAMK2D
[10] = system: CAMK2G
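Further: KINOMEscan kinase panel screen.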

SMILES	%Inh [1]	%Inh [2]	%Inh [3]	%Inh [4]	%Inh [5]	%Inh [6]	%Inh [7]	%Inh [8]	%Inh [9]	%Inh [10]
O=C(Nc1n[nH]c2cc(-c3ccsc3)ccc12)C1CC1 [SB-732932]	10%	20%	2%	0%	23%	30%	20%	11%	12%	15%
CS(=O)(=O)CCNCc1nc(-c2ccc3ncnc(Nc4ccc(OCc5ccccc5)c(Cl)c4)c3c2)cs1.Cl [GW582764]	35%	62%	4%	3%	0%	9%	0%	0%	1%	18%
COc1ccc(Nc2nccc(N3CCC(NC(=O)c4cc5ccccc5s4)C3)n2)cc1 (centres unmarked) [GSK1379738]	0%	49%	0%	5%	67%	17%	0%	0%	59%	11%
COc1ccc(Nc2nccc(NCCNC(=O)Nc3cc(C)ccc3C)n2)cc1 [GSK1379899]	0%	0%	4%	0%	0%	3%	0%	0%	0%	0%
Cl.Cl.Cl.N#Cc1ccc(CCNc2nccc(-c3cccc(CN4CCNCC4)c3)n2)cc1 [GSK2137462]	0%	0%	0%	29%	24%	31%	11%	3%	28%	27%
